This excerpt belongs to a sample that is enriched for hits.
IL-1B inflam inh: inhibitors of inflammasome signaling (IL-1 beta secretion). hit rate 4.7% among 360,000. THP-1 LPS/ATP IL-1B secretion, AlphaLISA, 16 h; stronger effect = lower value. activity change, % at 57.5 µM; in the data active = activity change below about -50%; inconclusive = mostly about -30% to -49%
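Secreted IL-1B measured by AlphaLISA bead assay after 16 h compound exposure of THP-1 cells; compounds (final up to 57.5 uM) added 1 h before LPS (250 ng/mL) and ATP (1.25 mM) stimulation; lower signal means less secretion.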
HT1080NT lethal: kills 2HG-producing HT-1080-NT fibrosarcoma cells; AID 686970; Potency, µM (titrated, usually from 46.1 µM), inactives show top-dose activity, negative = less viability, actives largely listed as cytotoxic; HT-1080-NT fibrosarcoma viability, CellTiter-Glo ATP luminescence, 48 h; hit rate 1.6% among 360,000;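 also: NT is the 2HG producing partner of a matched IDH1 knockdown line; potency is read from the fitted curve at half-maximal effect; 0% = DMSO-treated cells and -100% = media-only wells without cells; nearly all actives have a fitted effect of over 55% in size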
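A 48-hour cytotoxicity screen used HT-1080-NT cells plated 2 hours before compound delivery. ATP-based CellTiter-Glo luminescence measured viability, normalized to DMSO and no-cell controls.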
HT1080 IDH1KD tx: toxicity to HT-1080 IDH1 knockdown cells (counter line); HT-1080 IDH1 knockdown viability, ATP luminescence, 48 h; hit rate 2% among 360,000; AID 686971; Potency, µM (top dose mostly 46.1 µM), inactives show top-dose activity, negative = toxicity, hits mostly cytotoxic;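 also: potency is read from the fitted curve at half-maximal effect; 0% = DMSO wells and -100% = cell-free medium wells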
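After a 2 h attachment period, IDH1KD HT-1080 cells took pin-transferred compound for 48 h at 37 °C; ATP-based luminescence after 10 min room-temperature reagent incubation reported viability.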
DT40 TDP1 CPT: DT40-hTDP1 cell growth loss with CPT; hit rate 12% among 420,000; AID 686979; chicken DT40 Tdp1-/-;hTDP1 cells + 20 nM CPT, ATP luminescence, 48 h; Potency, µM (titrated, usually from 46.2 µM), for the others: at the highest dose activity change, negative = growth inhibition, most hits filed as inhibitors; also: potency is read from the fitted curve at half-maximal effect; nearly all actives have a fitted effect of over 55% in size
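Chicken DT40 Tdp1-/- cells stably complemented with human TDP1 were seeded at 400 cells/well in medium containing 20 nM camptothecin, exposed to pin-transferred compounds, and grown at 37 °C for at least 48 hr. Viability was read as ATP luminescence.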
TDP1 cell noCPT: qHTS for Inhibitors of human tyrosyl-DNA phosphodiesterase 1 (TDP1): qHTS in cells in absence of CPT. DT40 Tdp1-/- hTDP1 cells, no CPT, ATP luminescence, 48 h. Potency, µM (series often up to 46.2 µM), for the others: at the top dose activity change, negative = growth inhibition, most hits filed as inhibitors. hit rate 15% among 420,000. AID 686978, 2013; also: potency is read from the fitted curve at half-maximal effect; nearly all actives have a fitted effect of over 55% in size
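Camptothecin absent (DMSO only). Human TDP1-complemented DT40 knockout cells, 400 cells/well, 37 °C for minimum 48 hr; ATP measured via CellTiter-Glo, 30 min dark incubation, luminescence.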
12-LOX inh: inhibitors of human 12S-lipoxygenase ALOX12 | P18054 | Potency, µM (highest dose often 108 µM), for the others: at the highest dose activity change, negative = inhibition, usual class: inhibitors | hit rate 1.1% among 580,000 | purified 12hLO, xylenol orange hydroperoxide absorbance; also: potency is read from the fitted curve at half-maximal effect
Target sequence (P18054 whole entry, looked up): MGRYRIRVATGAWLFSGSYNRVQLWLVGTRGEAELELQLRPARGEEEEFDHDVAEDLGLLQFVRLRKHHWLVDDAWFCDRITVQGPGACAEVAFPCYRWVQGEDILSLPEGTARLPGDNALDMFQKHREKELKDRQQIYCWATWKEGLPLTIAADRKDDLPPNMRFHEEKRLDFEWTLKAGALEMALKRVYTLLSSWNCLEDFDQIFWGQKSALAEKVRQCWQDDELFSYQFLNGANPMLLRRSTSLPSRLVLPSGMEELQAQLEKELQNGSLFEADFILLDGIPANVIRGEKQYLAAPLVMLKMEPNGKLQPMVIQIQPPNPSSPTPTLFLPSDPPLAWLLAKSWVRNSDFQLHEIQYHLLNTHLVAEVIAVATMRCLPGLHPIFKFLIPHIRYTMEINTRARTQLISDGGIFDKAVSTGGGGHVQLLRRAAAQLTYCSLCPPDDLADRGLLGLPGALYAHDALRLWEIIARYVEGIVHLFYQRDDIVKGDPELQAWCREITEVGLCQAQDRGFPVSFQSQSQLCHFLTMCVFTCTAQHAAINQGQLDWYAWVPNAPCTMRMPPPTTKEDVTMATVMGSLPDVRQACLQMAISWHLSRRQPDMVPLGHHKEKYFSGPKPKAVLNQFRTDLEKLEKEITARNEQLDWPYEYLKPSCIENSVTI
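Purified human 12hLO at 150 nM in 25 mM Hepes, 0.01% Triton X-100, pH 7.0, preincubated 15 min at room temperature with compound. Reaction started with 40 uM arachidonic acid, 30 min at room temperature. Hydroperoxide measured by Fe-xylenol orange, 573/405 nm absorbance ratio.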
The depositor's hits bear a star; [ ] = another dose, or the depositor's remark. Unless noted, calls follow the shape of the dose curve; as a rule, active = well fitted curve in the direction sought with a large enough effect; inconclusive = small, poorly fitted or top-dose-only effect, or another doubt; inactive = no such curve, though single readings can be large; an effect the other way counts as inactive or inconclusive. Unless noted, % is scaled to controls: 0 for no effect and ±100 for the full control effect.

Screening Cc1ccc(S(=O)(=O)N2CCCC2c2ccccc2)cc1 (configuration not stated) returned 12-LOX inh 8.5%.
Screening Cc1ncoc1C(=O)N1C[C@@H](COc2ccccc2)[C@H](C(N)=O)C1 returned 12-LOX inh 17.5%.
Screening CCOC(=O)c1[nH]c(C)c(C(=O)OCC(=O)NCc2ccc(Cl)cc2)c1C returned IL-1B inflam inh 22.8, HT1080NT lethal 11.1%, HT1080 IDH1KD tx 3.8%, DT40 TDP1 CPT -14.5%, TDP1 cell noCPT -17.3% and 12-LOX inh 223.3%.
For Cc1nn(-c2ccccc2)c2c1N(CC(=O)N1CCN(c3cccc(Cl)c3)CC1)C(=O)CS2 the results were DT40 TDP1 CPT inconclusive, TDP1 cell noCPT 20.6µM* and 12-LOX inh -25.5%.
For Cc1ccc(C(=O)Nc2nc(-c3ccccc3)c(-c3ccccc3)o2)cc1 the results were IL-1B inflam inh -9.5, HT1080NT lethal -3.6%, HT1080 IDH1KD tx inconclusive, DT40 TDP1 CPT 20.6µM*, TDP1 cell noCPT 18.4µM* and 12-LOX inh -4.5%.
`CC1CCCCC1NC(=O)CN1C(=O)CSc2cc(S(=O)(=O)N3CCCCCC3)ccc21` (configuration not stated) gave IL-1B inflam inh -25.1, HT1080NT lethal -2.5%, HT1080 IDH1KD tx -5.7%, DT40 TDP1 CPT inconclusive, TDP1 cell noCPT 20.6µM* and 12-LOX inh -6.2%.
Screening Cc1ccccc1CN(C)C[C@H]1OCc2cnnn2CCCC(=O)N([C@@H](C)CO)C[C@@H]1C returned IL-1B inflam inh 28.7, HT1080NT lethal -1.6%, HT1080 IDH1KD tx 1.2%, DT40 TDP1 CPT -1.1%, TDP1 cell noCPT -5.2% and 12-LOX inh inconclusive.
For Cc1ccc(S(=O)(=O)N(Cc2ccccc2)c2ccccc2C(=O)NCc2ccco2)cc1 the results were IL-1B inflam inh -94.5*, HT1080NT lethal 11.2µM*, HT1080 IDH1KD tx 3.4%[9.24 µM], DT40 TDP1 CPT inconclusive, TDP1 cell noCPT inconclusive and 12-LOX inh -28.0%.
Screening CCn1c(SCC(=O)Nc2ccc(C)cc2)nc(O)cc1=O returned IL-1B inflam inh 7.9, HT1080NT lethal -1.8%, HT1080 IDH1KD tx -3.0%, DT40 TDP1 CPT 3.7%, TDP1 cell noCPT -0.2% and 12-LOX inh -13.1%.
Screening CCCc1nc2c3ccccc3ccn2c1Cc1ccccc1 returned IL-1B inflam inh 29.2, HT1080NT lethal inconclusive, HT1080 IDH1KD tx inconclusive, DT40 TDP1 CPT 18.4µM*, TDP1 cell noCPT 20.6µM* and 12-LOX inh inconclusive.
`CCCCOc1ccc(C(=O)N2CCC[C@H]2c2nc(-c3ccccc3)no2)cc1` gave 12-LOX inh 0.7%.
`COc1ccc(Cl)cc1-c1ncc2c(n1)OCCN(Cc1ccc(F)cc1F)C2=O` gave 12-LOX inh 12.3%[176 µM].
`COc1ccc(NC(=O)c2cc(C3CCCCN3C(=O)c3cc(C(C)(C)C)nn3C)on2)c(C)c1` (configuration not stated) gave IL-1B inflam inh 52.2, HT1080NT lethal 9.8%, HT1080 IDH1KD tx 7.5%, DT40 TDP1 CPT inconclusive, TDP1 cell noCPT 20.6µM* and 12-LOX inh -23.5%.
CCOC(=O)c1c(C)[nH]c(C)c1S(=O)(=O)N1CCC(C(=O)N2CCN(c3cc(C)ccc3C)CC2)CC1 was read as DT40 TDP1 CPT 23.1µM*, TDP1 cell noCPT 23.1µM* and 12-LOX inh -49.5%.
Screening CCCNc1nc(OCC(F)(F)F)nc(OCC(F)(F)F)n1 returned IL-1B inflam inh 0.0, HT1080NT lethal 2.5%, HT1080 IDH1KD tx 2.4%, DT40 TDP1 CPT 14.3%, TDP1 cell noCPT -7.3% and 12-LOX inh 16.6%.
`O=C(c1cc(F)ccc1F)N1CCC(Cc2nc(-c3cnccn3)no2)CC1` gave 12-LOX inh 27.8%.
`CCOC(=O)c1ccc(NC(=O)Nc2ccon2)cc1` gave IL-1B inflam inh 82.1, HT1080NT lethal 0.581µM*, HT1080 IDH1KD tx 0.92µM*, DT40 TDP1 CPT 0.0073µM*, TDP1 cell noCPT 0.0184µM* and 12-LOX inh -0.4%.
Screening CNC(=O)c1cccc(CNC(=O)c2nccnc2N)c1 returned 12-LOX inh 6.0%.
For O=C(NC1CCCC1)c1ccc(CS(=O)(=O)Cc2ccccc2Cl)o1 the results were IL-1B inflam inh -3.4, HT1080NT lethal -0.9%, HT1080 IDH1KD tx -4.8%, DT40 TDP1 CPT inconclusive, TDP1 cell noCPT -21.2% and 12-LOX inh 3.4%.
Screening Cc1ccc(Cn2c(Sc3ncccn3)nc3c2c(=O)[nH]c(=O)n3C)cc1 returned IL-1B inflam inh 14.7, HT1080NT lethal inconclusive, HT1080 IDH1KD tx -7.9%, DT40 TDP1 CPT inconclusive, TDP1 cell noCPT 16.4µM* and 12-LOX inh inconclusive.
`CCOc1ccc(S(=O)(=O)Nc2cc(OC)c(OC)cc2C(=O)O)cc1` gave IL-1B inflam inh 17.4, HT1080NT lethal 11.6%, HT1080 IDH1KD tx 20.0%, DT40 TDP1 CPT -8.5%, TDP1 cell noCPT 2.1% and 12-LOX inh inconclusive.
`COc1ccc(S(=O)(=O)Nc2ccc(Cc3ccncc3)cc2)cc1C` gave IL-1B inflam inh inconclusive, HT1080NT lethal inconclusive, HT1080 IDH1KD tx -12.6%, DT40 TDP1 CPT 13µM* and TDP1 cell noCPT inconclusive.
`COc1nc(C(=O)N2CCN(C(=O)N(C)C)CC2)cc2ccccc12` gave 12-LOX inh 31.0%.
For Cc1noc(C2CC3(CCN(C(=O)Cn4nc(C(F)(F)F)cc4C)CC3)CN2C)n1 (configuration not stated) the results were 12-LOX inh 40.8%.
Screening c1ccc(C(c2ccccc2)c2noc(CN3CCC(c4ccncc4)CC3)n2)cc1 returned IL-1B inflam inh -16.9, HT1080NT lethal -13.1%, HT1080 IDH1KD tx -14.0%, DT40 TDP1 CPT 20.6µM*, TDP1 cell noCPT inconclusive and 12-LOX inh 5.1%.
`Cc1nccn1CC(O)COc1ccc(Cl)cc1Cl` (configuration not stated) gave IL-1B inflam inh -3.4, HT1080NT lethal inconclusive, HT1080 IDH1KD tx -21.2%, DT40 TDP1 CPT inconclusive, TDP1 cell noCPT 14.6µM* and 12-LOX inh 8.2%.

Screening data as filed in PubChem BioAssay.
